Source: PubChem BioAssay (NCI)
The panel holds about 83,000 compounds, 20% with a hit somewhere; the sample as a whole holds those more often.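 Activity criterion: percent growth below 10, measured after cells in 96-well plates were exposed to a single compound concentration for 48 hours.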 Active and inactive are the calls of the source.

What was measured:
Test in all cases: NCI-60 one-dose screen, 48 h (100 = growth as untreated, 0 = no growth, -100 = all killed)
Settings in all cases: 10 µM unless noted
SR leukemia = system: SR leukemia
RPMI-8226 leukemia = system: RPMI-8226 leukemia
OVCAR-8 ovarian = system: OVCAR-8 ovarian
OVCAR-5 ovarian = system: OVCAR-5 ovarian
OVCAR-4 ovarian = system: OVCAR-4 ovarian
SK-OV-3 ovarian = system: SK-OV-3 ovarian
IGROV1 ovarian = system: IGROV1 ovarian
OVCAR-3 ovarian = system: OVCAR-3 ovarian
HS 578T breast = system: HS 578T breast
NCI/ADR-RES ovarian = system: NCI/ADR-RES ovarian
T-47D breast = system: T-47D breast
BT-549 breast = system: BT-549 breast
MDA-MB-435 melanoma = system: MDA-MB-435 melanoma
SW-620 colon = system: SW-620 colon
MCF7 breast = system: MCF7 breast
HCT-116 colon = system: HCT-116 colon
HCC-2998 colon = system: HCC-2998 colon
KM12 colon = system: KM12 colon

Measured: growth

O=S(=O)(NCCCNc1nccc(-c2[nH]c(-c3ccccc3)nc2-c2ccc(F)c(O)c2)n1)c1cccc2ccccc12
active: RPMI-8226 leukemia 4.6%
inactive: SR leukemia 28.6% | OVCAR-8 ovarian 54.3% | OVCAR-5 ovarian 146% | OVCAR-4 ovarian 81.9% | SK-OV-3 ovarian 103% | IGROV1 ovarian 58.3% | OVCAR-3 ovarian 88.4% | HS 578T breast 40.7% | NCI/ADR-RES ovarian 91.1% | T-47D breast 51.3% | BT-549 breast 69.2% | MDA-MB-435 melanoma 36.9% | SW-620 colon 68.9% | MCF7 breast 44.9% | HCT-116 colon 34.6% | HCC-2998 colon 99% | KM12 colon 55.7%

O=C(CSc1nnc(-c2ccc(Cl)cc2)n1-c1ccccc1)Nc1ccccc1Cl
active: OVCAR-4 ovarian 8.39%
inactive: SR leukemia 20.5% | RPMI-8226 leukemia 35.4% | OVCAR-8 ovarian 67.2% | OVCAR-5 ovarian 81.3% | SK-OV-3 ovarian 125% | IGROV1 ovarian 52.3% | OVCAR-3 ovarian 91.6% | HS 578T breast 58.8% | NCI/ADR-RES ovarian 54.8% | T-47D breast 45.7% | BT-549 breast 53.8% | MDA-MB-435 melanoma 80.9% | SW-620 colon 51.6% | MCF7 breast 66.4% | HCT-116 colon 12.1% | HCC-2998 colon 88.3% | KM12 colon 80%

CN1CCN(c2ccc(Nc3nc(NCCCNS(=O)(=O)c4ccc(Cl)cc4)c4sccc4n3)cc2)CC1
inactive: OVCAR-8 ovarian 17% | OVCAR-5 ovarian 39.5% | SK-OV-3 ovarian 54.1% | IGROV1 ovarian 25.9% | HS 578T breast 20.2% | NCI/ADR-RES ovarian 47.7% | T-47D breast 11.6% | SW-620 colon 20.7% | MCF7 breast 20% | HCC-2998 colon 20%
active: SR leukemia 5.77% | RPMI-8226 leukemia 4.97% | OVCAR-4 ovarian -0.0486% | OVCAR-3 ovarian -6.9% | BT-549 breast -70.2% | MDA-MB-435 melanoma 7.33% | HCT-116 colon 1.81%

C#CCOc1ccccc1/C=N/Nc1nc(-c2ccc(Cl)cc2)cs1
inactive: SR leukemia 101% | RPMI-8226 leukemia 91.5% | OVCAR-8 ovarian 98.1% | OVCAR-5 ovarian 92.3% | OVCAR-4 ovarian 87.8% | SK-OV-3 ovarian 93.9% | IGROV1 ovarian 77.8% | OVCAR-3 ovarian 98.8% | HS 578T breast 99.6% | NCI/ADR-RES ovarian 94.2% | T-47D breast 71.9% | BT-549 breast 128% | MDA-MB-435 melanoma 104% | SW-620 colon 93.4% | MCF7 breast 77.5% | HCT-116 colon 90.7% | HCC-2998 colon 120% | KM12 colon 91.4%

Cc1ccc(S(=O)(=O)NCCCNc2nccc(-c3[nH]c(-c4ccccc4)nc3-c3ccc(F)c(O)c3)n2)cc1
inactive: SR leukemia 33.8% | RPMI-8226 leukemia 53.7% | OVCAR-8 ovarian 86.7% | OVCAR-5 ovarian 143% | OVCAR-4 ovarian 107% | SK-OV-3 ovarian 117% | IGROV1 ovarian 99% | OVCAR-3 ovarian 132% | HS 578T breast 99.6% | NCI/ADR-RES ovarian 104% | T-47D breast 71.1% | BT-549 breast 93.1% | MDA-MB-435 melanoma 17.6% | SW-620 colon 115% | MCF7 breast 73.5% | HCT-116 colon 69.6% | HCC-2998 colon 127% | KM12 colon 83.9%

Cn1c(SCC(=O)c2ccc(F)cc2)nc2ccccc2c1=O
inactive: SR leukemia 93% | RPMI-8226 leukemia 76.5% | OVCAR-8 ovarian 94.5% | OVCAR-5 ovarian 105% | OVCAR-4 ovarian 79.1% | SK-OV-3 ovarian 95.7% | IGROV1 ovarian 88.7% | OVCAR-3 ovarian 104% | HS 578T breast 101% | NCI/ADR-RES ovarian 93.6% | T-47D breast 62.5% | BT-549 breast 97% | MDA-MB-435 melanoma 108% | SW-620 colon 108% | MCF7 breast 72.7% | HCT-116 colon 89.1% | HCC-2998 colon 104% | KM12 colon 98.1%

COc1ccc2c(c1)c(-c1nc(N)nnc1-c1c[nH]c3ccccc13)cn2C
active: MDA-MB-435 melanoma -47.8%
inactive: SR leukemia 14.8% | RPMI-8226 leukemia 41.8% | OVCAR-8 ovarian 51.3% | OVCAR-5 ovarian 72.2% | OVCAR-4 ovarian 66.4% | SK-OV-3 ovarian 63% | IGROV1 ovarian 30.5% | OVCAR-3 ovarian 19.7% | HS 578T breast 35.3% | NCI/ADR-RES ovarian 49.8% | T-47D breast 41.2% | BT-549 breast 49.2% | SW-620 colon 17.2% | MCF7 breast 15% | HCT-116 colon 23.1% | HCC-2998 colon 82.9% | KM12 colon 24.4%

COc1ccc2[nH]cc(/C=N/Nc3ccnc4cc(Cl)ccc34)c2c1
active: SR leukemia -27.1% | RPMI-8226 leukemia -62.8% | OVCAR-8 ovarian -70% | OVCAR-5 ovarian -100% | OVCAR-4 ovarian -100% | SK-OV-3 ovarian -95.6% | IGROV1 ovarian -94.6% | OVCAR-3 ovarian -82.1% | HS 578T breast -49.6% | NCI/ADR-RES ovarian -60.4% | T-47D breast -53.6% | BT-549 breast -91.8% | MDA-MB-435 melanoma -90.8% | SW-620 colon -71.8% | MCF7 breast -69.1% | HCT-116 colon -50.5% | HCC-2998 colon -89.4% | KM12 colon -78%

N#Cc1cnc2ccc(-c3cnc4n[nH]nc4c3)cc2c1N1CCc2cc(F)c(Cl)cc21
active: SR leukemia 3.77% | OVCAR-4 ovarian -16.9% | SK-OV-3 ovarian -0.177% | IGROV1 ovarian -8.77% | HS 578T breast -10.7% | T-47D breast 1.2% | BT-549 breast 3.78% | MCF7 breast 8.34%
inactive: RPMI-8226 leukemia 15.8% | OVCAR-8 ovarian 16.7% | OVCAR-5 ovarian 31.6% | OVCAR-3 ovarian 26.2% | NCI/ADR-RES ovarian 45% | MDA-MB-435 melanoma 19.5% | SW-620 colon 26.8% | HCT-116 colon 23.7% | HCC-2998 colon 22.5%

Cc1[nH]c(C(=O)Nc2ccccc2OCc2cccc(C(=O)NCCN)c2)cc1Cl
active: SR leukemia -3.39%
inactive: RPMI-8226 leukemia 89.6% | OVCAR-8 ovarian 84.7% | OVCAR-5 ovarian 97% | OVCAR-4 ovarian 102% | SK-OV-3 ovarian 101% | IGROV1 ovarian 94.5% | OVCAR-3 ovarian 109% | HS 578T breast 102% | NCI/ADR-RES ovarian 99.4% | T-47D breast 87.1% | BT-549 breast 104% | MDA-MB-435 melanoma 20.6% | SW-620 colon 32.4% | MCF7 breast 11.3% | HCT-116 colon 38.2% | HCC-2998 colon 109%

O=C(CSc1nnc(-c2ccc(Cl)cc2)n1-c1ccccc1)Nc1cccc(F)c1
active: OVCAR-4 ovarian -46.4% | T-47D breast 3.95% | HCT-116 colon -13.8%
inactive: SR leukemia 37.2% | RPMI-8226 leukemia 40.5% | OVCAR-8 ovarian 35.7% | OVCAR-5 ovarian 41.9% | SK-OV-3 ovarian 78.6% | IGROV1 ovarian 20.3% | OVCAR-3 ovarian 51.9% | HS 578T breast 28% | NCI/ADR-RES ovarian 37% | BT-549 breast 50.4% | MDA-MB-435 melanoma 49.6% | SW-620 colon 30.9% | MCF7 breast 39% | HCC-2998 colon 59.7% | KM12 colon 53.3%

O=C(Nc1cccc(Cl)c1)Nc1nc2cc([N+](=O)[O-])ccc2o1
inactive: SR leukemia 57.8% | RPMI-8226 leukemia 35.8% | OVCAR-8 ovarian 33.9% | OVCAR-5 ovarian 75.5% | SK-OV-3 ovarian 74.3% | IGROV1 ovarian 44.9% | HS 578T breast 71.4% | NCI/ADR-RES ovarian 22.6% | T-47D breast 15.4% | BT-549 breast 67.1% | MDA-MB-435 melanoma 40.9% | SW-620 colon 22.3% | MCF7 breast 36.8% | HCT-116 colon 26.8% | HCC-2998 colon 39%
active: OVCAR-4 ovarian 3.58% | OVCAR-3 ovarian -0.896%

C#Cc1cc(OC)c(C(=O)Nc2ccc(F)cc2C(=O)Nc2cccc(S(=O)(=O)C(F)(F)F)c2)cn1
inactive: OVCAR-4 ovarian 27.8% | T-47D breast 23.4% | MDA-MB-435 melanoma 10.2% | MCF7 breast 13.1% | HCC-2998 colon 47.8%
active: SR leukemia -42.7% | RPMI-8226 leukemia -44.1% | OVCAR-8 ovarian 5.67% | OVCAR-5 ovarian -33.2% | SK-OV-3 ovarian -70.5% | IGROV1 ovarian -51% | OVCAR-3 ovarian -30.2% | HS 578T breast -19.7% | NCI/ADR-RES ovarian -29.1% | BT-549 breast 1.8% | SW-620 colon 5.83% | HCT-116 colon 3.82% | KM12 colon 4.44%

O=C(CCCCCCNC(=O)C(O)(O)C(F)(F)F)Nc1ncc(-c2ccc(Br)cc2)s1
active: SR leukemia 8.24% | OVCAR-8 ovarian 1.13% | OVCAR-5 ovarian -2.49% | SK-OV-3 ovarian -14.6% | IGROV1 ovarian -21.8% | OVCAR-3 ovarian -58.1% | NCI/ADR-RES ovarian -4.64% | T-47D breast 3.85% | BT-549 breast -20.5% | MDA-MB-435 melanoma 6.58% | SW-620 colon -16.2% | MCF7 breast 6.6% | HCT-116 colon -26.3% | HCC-2998 colon -54.6%
inactive: RPMI-8226 leukemia 11.2% | OVCAR-4 ovarian 21.8% | HS 578T breast 16.6%

CCCCN1C(=O)/C(=c2\sc3n(c2=O)C2C(NN=3)N(CC)C(=O)N2CC)c2cc(C)ccc21 (stereo unspecified)
inactive: SR leukemia 64.1% | RPMI-8226 leukemia 99.8% | OVCAR-8 ovarian 93% | OVCAR-5 ovarian 96.1% | OVCAR-4 ovarian 97.2% | SK-OV-3 ovarian 108% | IGROV1 ovarian 88.4% | OVCAR-3 ovarian 102% | HS 578T breast 89.7% | NCI/ADR-RES ovarian 81.9% | T-47D breast 93.8% | BT-549 breast 96.3% | MDA-MB-435 melanoma 84.5% | SW-620 colon 95.1% | MCF7 breast 80% | HCT-116 colon 85.3% | HCC-2998 colon 109%

C#C[C@]1(O)CC[C@H]2[C@@H]3CC=C4c5sc(Nc6cc(Cl)ccc6OC)nc5CC[C@]4(C)[C@H]3CC[C@@]21C
inactive: OVCAR-8 ovarian 52.5% | OVCAR-5 ovarian 67.5% | OVCAR-4 ovarian 52.5% | IGROV1 ovarian 43.5% | OVCAR-3 ovarian 25.3% | NCI/ADR-RES ovarian 56.4% | T-47D breast 31.2% | HCC-2998 colon 54.3%
active: SR leukemia 3.9% | RPMI-8226 leukemia -35.1% | SK-OV-3 ovarian -6.24% | HS 578T breast -7.86% | BT-549 breast 3.68% | MDA-MB-435 melanoma -0.171% | SW-620 colon -20.7% | MCF7 breast -15.1% | HCT-116 colon 7.63%
